# Assay outcomes as filed in PubChem.
# KAT2A inh – GCN5L2 (KAT2A) acetyltransferase inhibition | Q92830 | GCN5L2 HAT assay, ThioGlo1 CoA-SH fluorescence | Potency, µM (doses to about 58.9 µM), for inactives: at the highest dose activity change, negative = inhibition, most hits filed as inhibitors | hit rate 0.21% among 390,000 | AID 504327
#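 Preincubate 20nM GCN5L2 with compound 15 min, RT → add 50uM ThioGlo1 + 75uM H3(1-25) + 70uM acetyl-CoA → read fluorescence 0 and 20 min. Primary qHTS; fluorescent artifacts likely.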
# JMJD2E inh – JMJD2E (human) inhibition. B2RXH2. JMJD2E catalytic domain, FDH-coupled NADH fluorescence (FDH is formaldehyde dehydrogenase). Potency, µM (top dose mostly 57.1 µM), without a hit: top-dose activity change, negative = inhibition, hits mostly inhibitors. hit rate 1.6% among 230,000. AID 2147; active = well fitted inhibition curve with a large enough effect, not every such curve was filed as active; inconclusive = small, poorly fitted or top-dose-only effect, or another doubt; inactive = no such curve, though single readings can be large or run the other way;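 also: 0% = wells with enzyme and -100% = buffer wells without enzyme; nearly all actives have a fitted effect of over 50% in size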
# RECQ1 inh-1 – blocks DNA unwinding by human RECQ1; P46063; RECQ1 DNA unwinding, red fluorescence kinetic read; Potency, µM (highest dose often 57.3 µM), inactives show at the highest dose activity, negative = inhibition, hits mostly inhibitors; hit rate 0.54% among 240,000; AID 2549;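 also: plate controls were vehicle for no effect and no enzyme for full effect; nearly all actives have a fitted effect of over 30% in size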
#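 RECQ1T1 50 nM; forked duplex (20 bp + 30-nt ss tails) 200 nM, ATP 2 mM final; pH 8.0, 2 mM MgCl2, 2.5 ug/ml poly(dI-dC); 15 min compound preincubation; discontinuous kinetic read over 2 h at RT.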
# APEX1 inh – inhibitors of human APE1 endonuclease; P27695; recombinant APE1, TAMRA/BHQ-2 abasic DNA cleavage fluorescence; Potency, µM (doses to about 65.8 µM), without a hit: top-dose activity change, negative = inhibition, hits mostly inhibitors; hit rate 0.35% among 350,000;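 also: plate controls were vehicle for no effect and reference inhibitor for full effect; nearly all actives have a fitted effect of over 55% in size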
#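 Incision of a quenched TAMRA/BHQ-2 THF abasic-site duplex (50 nM) by 0.75 nM APE1, after 15 min compound preincubation, measured as fluorescence increase over three 60 s reads. Values normalized to buffer, DMSO and NSC13755 control wells.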
# TDP1 block – TDP1 (human) enzyme inhibition; Q9NUW8; recombinant TDP1, AlphaScreen DNA substrate cleavage; Potency, µM (top dose mostly 130 µM), for inactives: top-dose activity change, negative = inhibition, actives largely listed as inhibitors; hit rate 0.28% among 350,000; AID 485290; also: nearly all actives have a fitted effect of over 40% in size
#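 AlphaScreen read-out: signal falls as enzyme removes the 3' tyrosine-FITC from a 5'-biotinylated DNA oligo (15 nM, 5 min, RT). Enzyme was E. coli-made recombinant Tdp1 at 1 nM, exposed to compound for 15 min beforehand; beads 10 ug/ml, 10 min.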
# BLM helicase inh – inhibitors of human Bloom syndrome helicase BLM; recombinant BLM DNA unwinding, fluorescence dequenching; Potency, µM (series often up to 56.1 µM), for the others: at the top dose activity change, negative = inhibition, most hits filed as inhibitors; hit rate 0.2% among 350,000;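 also: plate controls were vehicle for no effect and no enzyme for full effect; nearly all actives have a fitted effect of over 35% in size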
# Target sequence (P54132 whole entry, looked up): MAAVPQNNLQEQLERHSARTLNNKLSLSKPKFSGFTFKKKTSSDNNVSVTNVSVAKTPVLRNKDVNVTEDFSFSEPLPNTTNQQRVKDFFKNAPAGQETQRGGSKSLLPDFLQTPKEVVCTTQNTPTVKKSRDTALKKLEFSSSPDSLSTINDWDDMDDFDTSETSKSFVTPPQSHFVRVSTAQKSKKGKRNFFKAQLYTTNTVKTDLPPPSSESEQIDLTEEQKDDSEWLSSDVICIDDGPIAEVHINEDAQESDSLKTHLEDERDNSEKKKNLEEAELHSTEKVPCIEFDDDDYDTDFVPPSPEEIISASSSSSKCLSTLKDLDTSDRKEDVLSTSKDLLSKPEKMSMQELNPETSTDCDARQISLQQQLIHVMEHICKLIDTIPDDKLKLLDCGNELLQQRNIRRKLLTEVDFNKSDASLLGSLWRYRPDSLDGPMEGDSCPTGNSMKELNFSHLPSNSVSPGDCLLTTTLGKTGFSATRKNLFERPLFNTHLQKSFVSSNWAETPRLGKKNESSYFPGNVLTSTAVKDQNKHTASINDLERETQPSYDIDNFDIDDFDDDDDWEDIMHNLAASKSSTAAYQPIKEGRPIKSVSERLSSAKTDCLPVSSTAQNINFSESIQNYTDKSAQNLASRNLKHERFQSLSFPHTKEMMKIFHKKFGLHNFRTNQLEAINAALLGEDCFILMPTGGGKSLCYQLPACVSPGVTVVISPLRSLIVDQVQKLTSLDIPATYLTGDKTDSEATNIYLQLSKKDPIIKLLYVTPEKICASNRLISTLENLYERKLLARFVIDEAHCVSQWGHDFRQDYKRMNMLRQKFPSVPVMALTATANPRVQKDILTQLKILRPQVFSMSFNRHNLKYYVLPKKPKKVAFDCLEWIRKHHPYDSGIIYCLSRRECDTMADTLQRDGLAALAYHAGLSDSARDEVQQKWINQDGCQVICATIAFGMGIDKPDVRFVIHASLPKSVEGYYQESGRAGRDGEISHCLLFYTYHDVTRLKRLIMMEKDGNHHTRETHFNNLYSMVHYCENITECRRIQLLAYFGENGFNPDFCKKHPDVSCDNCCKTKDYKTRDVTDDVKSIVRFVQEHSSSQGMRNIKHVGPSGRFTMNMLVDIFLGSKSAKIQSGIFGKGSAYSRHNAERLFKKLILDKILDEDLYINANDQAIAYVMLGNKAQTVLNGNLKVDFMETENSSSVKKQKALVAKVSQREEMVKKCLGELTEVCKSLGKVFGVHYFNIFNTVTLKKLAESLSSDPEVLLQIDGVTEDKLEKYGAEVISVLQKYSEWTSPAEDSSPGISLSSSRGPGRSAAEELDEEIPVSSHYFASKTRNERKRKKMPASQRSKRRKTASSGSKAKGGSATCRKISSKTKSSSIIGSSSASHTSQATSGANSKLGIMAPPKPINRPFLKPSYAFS
# RECQ1 inh conf – confirmation of human RECQ1 helicase inhibitors | shares compounds with RECQ1 inh-1 | RECQ1 helicase DNA unwinding, fluorescence | Potency, µM (series often up to 229 µM), inactives show top-dose activity change, negative = inhibition, usual class: inhibitors | hit rate 28% among 610 | AID 2708; also: nearly all actives have a fitted effect of over 45% in size
# RECQ1 ADP FP – ADP displacement flagged in RECQ1 inhibitor counter-screen | shares compounds with RECQ1 inh-1 | ADP fluorescence polarization displacement counterscreen | Potency, µM (top dose mostly 228 µM), for the others: at the top dose activity change, negative = inhibition, hits mostly inhibitors | hit rate 27% among 530 | AID 2711; also: nearly all actives have a fitted effect of over 45% in size
# RECQ1 inh-2 – RECQ1 helicase inhibition confirmed, round 2 | shares compounds with RECQ1 inh-1 | recombinant RECQ1 DNA unwinding, red fluorescence | Potency, µM (highest dose often 119 µM), for inactives: at the highest dose activity, negative = inhibition, hits mostly inhibitors | hit rate 15% among 1,100 | AID 504841; also: nearly all actives have a fitted effect of over 50% in size
# * hit, by the source's call; i = inactive; ? = inconclusive; nt = not tested or not shown; [ ] = another dose, or the depositor's remark. Shown is part of a subset that was picked to be rich in hits. Unless noted, calls follow the shape of the dose curve; as a rule, active = well fitted curve in the direction sought with a large enough effect; inconclusive = small, poorly fitted or top-dose-only effect, or another doubt; inactive = no such curve, though single readings can be large; an effect the other way counts as inactive or inconclusive. Unless noted, % is scaled to controls: 0 for no effect and ±100 for the full control effect; potency is read from the fitted curve at half-maximal effect.
SMILES,KAT2A inh,JMJD2E inh,RECQ1 inh-1,APEX1 inh,TDP1 block,BLM helicase inh,RECQ1 inh-2,others
Cc1cc(C(=O)OCC(=O)c2ccc(Cl)c([N+](=O)[O-])c2)c2cccc(C)c2n1,-12.4%,-19.2%,17.8µM*,?,8.2%,-17.2%,-13.3%,
Cc1ccc(C(C)(C)c2ccc(C)cc2)cc1,4.8%,nt,nt,nt,nt,-5.7%,nt,
S=C(NCCSCc1c(Cl)cccc1Cl)Nc1ccccc1,5.1%,0.9%,12.6µM*,-2.6%,5.4%,-11.4%,nt,RECQ1 inh conf=4.2%[114 µM];RECQ1 ADP FP=0.8%[91.9 µM]
COc1cc(OC)c(C#N)c(S(=O)(=O)Cc2ccccc2)c1,16.8%,-8.3%,i,-0.4%,-1.5%,-6.4%,nt,
Cc1ccc(Nc2nc(N)c([N+](=O)[O-])c(NCc3ccco3)n2)cc1C,-14.6%,7.2%,35.5µM*,-1.8%,9.1%,?,50.1µM*,
Cc1cc2oc(=O)cc(-c3cc4ccccc4o3)c2cc1O,-22.0%,nt,nt,-12.1%,nt,-18.9%,nt,
CCOc1cc(C2CC(=O)N3CN(C4CCCCC4)CSC3=C2C#N)ccc1O (stereo unspecified),-11.7%,?,-4.2%,-6.1%,3.3%,-15.4%,nt,
CCOC(=O)c1ccc(NC(=S)N2CCSC2c2ccc(Cl)cc2)cc1 (stereo unspecified),-7.3%,-2.4%,?,-2.2%,7.9%,-5.9%,-10.2%,
COc1ccccc1-n1cnnc1SCC(=O)c1cc(C)n(Cc2cccs2)c1C,-5.9%,-21.9%,?,?,9.6%,-3.7%,-10.8%,
Cc1ccc(C)c(N2C(=N)S/C(=C\c3ccc(-c4ccccc4C(=O)O)o3)C2=O)c1,-3.3%,-28.4%,-7.9%,?,nt,-3.5%,nt,
OC(c1ccccc1)(c1ccccc1)c1cnc2ccccn12,nt,nt,nt,nt,0.0%,nt,nt,
CC1/C=C/C=C/C=C/C=C/C=C/C=C/C=C/C(OC2OC(C)C(O)C(N)C2O)CC2O[C@@](O)(CC(O)CC(O)C(O)CCC(O)CC(O)CC(=O)OC(C)[C@H](C)C1O)CC(O)C2C(=O)O (stereo partly specified),-23.0%,?,20µM*,-27.3%,?,-5.4%,nt,RECQ1 inh conf=?;RECQ1 ADP FP=55.9%
CC(=O)Nc1ccn(C2CC3OCC(NC(=O)C(Cc4ccccc4)NC(=O)OC(C)(C)C)C3O2)c(=O)n1 (stereo unspecified),nt,nt,-4.3%,1.9%,-1.5%,-7.7%,nt,
N#Cc1nc(N)nc(N2CCCCC2)n1,nt,nt,nt,nt,-0.2%,nt,nt,
Cc1cc(O)ccc1N=Cc1c(C(F)(F)F)[nH][nH]c1=O,-6.8%,-3.6%,8.91µM*,16.9%,2.4%,-9.6%,-6.8%,RECQ1 inh conf=-0.2%[114 µM];RECQ1 ADP FP=6.31µM*
O=C(NC(Cc1ccccc1)C(=O)O)/C(=C/c1ccccc1)NC(=O)c1cccc(Br)c1 (stereo unspecified),-0.4%,4.3%,-3.0%,3.7%,0.0%,-9.0%,nt,RECQ1 inh conf=10.5%;RECQ1 ADP FP=?
COC(=O)c1cc2ccsc2n1Cc1nc(-c2ccc(OC)cc2)oc1C,-6.6%,?,31.6µM*,-1.6%,1.0%,-3.8%,-22.7%,
Cc1ccccc1NC(=O)CN1C(=O)S/C(=C\c2ccc(-c3cc(C(=O)O)ccc3C)o2)C1=O,-1.9%,0.5%,i,?,nt,-6.7%,nt,
CCOC(=O)c1ccc(NC(=O)CSc2nc(C)cc(=O)[nH]2)cc1,-21.2%,-1.3%,?,-12.0%,-12.0%,-19.9%,?,
